This note sets out measurements from PubChem BioAssay AID540256 (National Center for Advancing Translational Sciences (NCATS), 2011).

The structures appear in SMILES notation. The campaign covered roughly 300,000 compounds. About 3,700 (1.2%) were called active. About 20% were inconclusive and are not listed. The sample holds actives, similar compounds and a random draw of the others, so the mix is not that of the screen. A number with no mark means an inactive call. Calls come from the whole dose curve; tested in HEK293 cells.
% is set by controls: 0 for no effect and ±100 for the full control effect; potency is the fitted concentration of half-maximal effect.

The nature of this assay: qHTS for Inhibitors of binding or entry into cells for Lassa Virus. Note: nearly all actives have a fitted effect of over 50% in size. The conditions noted are these: Lassa virus pseudotype entry inhibition, cell reporter; series mostly up to 37.9 µM; activity change, negative = inhibition: at the top concentration. A general note: In qHTS, concentration-response curves come from the screen itself.
As to `C=CCNC(=O)C1CC2c3ccccc3C1c1ccccc12` (stereo not given), the “activity change, negative = inhibition” value is 1.7%.

On to `CC(=O)Nc1ccc(NC(=O)CS(=O)(=O)c2cn(CC(=O)N3CCCCC3)c3ccccc23)cc1`, for which the “activity change, negative = inhibition” value was -4.11%. Still for that read-out and setting: next, `CCCCn1c(N)c(N(CCOC)C(=O)c2cccc(OCc3ccccc3)c2)c(=O)[nH]c1=O`: 1.78%. Turning to `Cc1ccc(S(=O)(=O)n2oc(=O)c(C3CCCCC3)c2N)cc1`, the “activity change, negative = inhibition” value was 0% [at 46.1 µM]. `Cc1ccc(NC(=S)N(CCN(C)C)Cc2cccs2)cc1C`: the Potency is 6.31 µM (active).

Take `Cc1c(Cl)cccc1NC(=S)NCc1ccc2c(c1)OCO2`: the “activity change, negative = inhibition” value is -5.04%. In the case of `CC1CN(C(=S)SCC(=O)c2ccccc2)CC(C)O1` (stereo not given), the “activity change, negative = inhibition” value was 3.79%.

Take `COC(=O)Nc1nc2ccc(Oc3ccc(NC(=O)Nc4cccc(Cl)c4)cc3)cc2[nH]1`: the Potency is 6.28 µM (active).

On to `O=C(CC(O)(C(F)(F)F)C(F)(F)F)Nc1ccc(Cl)c(Cl)c1`, for which the Potency is 4.61 µM (active). In the case of `Cc1cccc(N2CCN(C(=O)Cn3ncc4c5ccccc5n(C)c4c3=O)CC2C)c1` (stereo not given), the “activity change, negative = inhibition” value is 8.45% [at 46.1 µM]. On to `O=C(CN1CCN(C/C=C/c2ccccc2)CC1)Nc1ccc(F)cc1F`, for which the “activity change, negative = inhibition” value is 14.6%. For `CCc1c(Nc2ccccc2Cl)nc(N)[nH]c1=O`, the “activity change, negative = inhibition” value was 2.83% [at 46.1 µM]. For the molecule `CCOc1ccc(NC(=O)c2cn(C3CCCCC3)c(=O)c3c2c2ccccc2n3C)cc1`, the “activity change, negative = inhibition” value is 7.33% [at 46.1 µM]. In the case of `CCOC(=O)N1CCN(C(=O)COc2ccc(Br)cc2)CC1`, the “activity change, negative = inhibition” value is -5.12%.

`COc1cc2c(cc1OC)CN(C(=O)c1cc(S(=O)(=O)N3CCCCC3)ccc1Cl)CC2`: the “activity change, negative = inhibition” value is -0.858% [at 46.1 µM].

As to `CCCCOc1ccc(C(=O)NCc2ccncc2)cc1`, the “activity change, negative = inhibition” value was 3.13%. The same measure, in the same setting: the result for `COc1ccccc1NC(=O)Nc1nc(CC(=O)Nc2ccccc2F)cs1` reads 3.87%; that for `CN(Cc1ccccc1)C(=O)CSc1nc2ccccc2[nH]1`, 12%.

As to `C/C(=N\NC(=S)NCc1ccccc1)c1ccc(Cl)cc1`, the Potency was 5.8 µM (active).

As to `COc1ccc(N2CCN(CCNC(=O)Nc3cc(Cl)ccc3Cl)CC2)cc1`, the “activity change, negative = inhibition” value is 15.1% [at 46.1 µM]. Still for that read-out and setting: next, `COc1ccccc1N(CCOc1ccccc1)S(=O)(=O)c1ccccc1`: 20.1% [at 46.1 µM]; `Cc1cc(Cl)nc(NC(=O)Nc2cccc(Cl)c2)n1`: -0.962% [at 46.1 µM]. On to `C=CCN(CC=C)S(=O)(=O)c1ccc(C(=O)Nc2nc3c(s2)CCc2ccccc2-3)cc1`, for which the Potency is 3.16 µM (active). In the case of `CSc1ncccc1C(=O)NCC(c1ccco1)N1CCCCC1` (stereo not given), the “activity change, negative = inhibition” value is 1.83%. As to `CCC(C(=O)Nc1cc(OC)ccc1OC)n1c(=O)c(C(F)(F)F)nc2ccccc21` (stereo not given), the “activity change, negative = inhibition” value is 1.55% [at 46.1 µM]. Same read-out and setting: the result for `COC(=O)CNC(=O)c1ccc(OC2CCN(C(=O)C3CC3)CC2)cc1` reads 11.7% [at 46.1 µM]. Same read-out and setting: next, `NC(=O)C1CCN(C(=O)c2cccc(NC(=O)c3nsc4ccccc34)c2)CC1`: -10.3% [at 46.1 µM]; `Cc1ccc(C)c(OCCC(=O)OCC(=O)NC(=O)NCc2ccccc2)c1`: -18.8%.

As to `Cc1ccc(NC(=O)c2ccc(CSc3ncnc4nc[nH]c34)cc2)c(C)c1`, the Potency was 17.8 µM (active). Take `CC(C)(C)c1ccc(C(=O)NCCn2c(N)c(C#N)c3nc4ccccc4nc32)cc1`: the “activity change, negative = inhibition” value was -18.7%. On the same count and under the same terms, the result for `Cc1c(C)c(C)c(S(=O)(=O)N2CCC3(CC2)OCCO3)c(C)c1C` reads -5.33%. Same read-out and setting: the result for `COC(=O)c1cnn(-c2ccc(C(=O)Nc3ccc(OC(F)(F)F)cc3)cc2)c1N` reads 8.84% [at 46.1 µM]; that for `O=C(Nc1cccc(C(=O)NC2CC2)c1)c1ccc(F)c(S(=O)(=O)N2CCOCC2)c1`, 2.79%; that for `CN(C)C(CNC(=O)c1cc2ccccc2o1)c1ccccc1` (stereo not given), 1.37%.

`O=C(c1cc(COc2cccc(C(F)(F)F)c2)on1)N1CCSCC1`: the “activity change, negative = inhibition” value was -13%. As for `CC(C)(C)OC(=O)NNc1c2ccccc2nc2ccccc12`, the Potency was 12.6 µM (active). For `O=C(NC1CC(=O)N(c2ccccc2)C1)c1ccco1` (stereo not given), the “activity change, negative = inhibition” value is 0.379% [at 46.1 µM]. Take `O=C(c1ccccc1)C(Cn1cncn1)C(Sc1ccccc1)c1ccccc1` (stereo not given): the Potency was 22.4 µM (active). Regarding `Cc1ccc(NC(=O)N2CCC(c3nc4c(nnn4Cc4c(F)cccc4Cl)c(=O)[nH]3)CC2)cc1`, the “activity change, negative = inhibition” value is -7.82%. Still for that read-out and setting: next, `NS(=O)(=O)c1ccc(CNC(=O)c2cccc(S(=O)(=O)N3CCc4ccccc43)c2)cc1`: 5.39%; `Cc1cc(C)c2nc(-c3ccco3)cc(C(=O)O)c2c1`: -3.99% [at 46.1 µM]; `O=C(c1ccccc1Oc1ccccc1)N1CCN(c2ccc(F)cc2)CC1`: -16.9%. Same read-out and setting: next, `Cc1c(NC(=S)NCc2ccc(F)cc2)cccc1[N+](=O)[O-]`: -4.19%. As to `O=C(NC1CC1)c1ccc(-c2ccccc2)cc1`, the “activity change, negative = inhibition” value is 17.2%. For `Cc1ccc(S(=O)(=O)N2CCC(=O)N([C@H](COCc3ccccc3)C(C)C)CC2)cc1`, the “activity change, negative = inhibition” value is -26.5% [at 46.1 µM]. On the same count and under the same terms, the result for `O=C(c1ccc(Cl)c(S(=O)(=O)N2CCCCC2)c1)N1CCCCCC1` reads 2.43%. Regarding `COc1ccc(COC(=O)N/N=C(\C)CC(=O)Nc2ccc(Cl)cc2)cc1`, the Potency was 0.141 µM (active). Consider `COc1ccc(OC)c(Cc2nnc(CCC(=O)NC3CCCC3)o2)c1`, for which the “activity change, negative = inhibition” value is 0.521%. The same measure, in the same setting: the result for `O=C(CN1CCN(c2ccc(O)cc2)CC1)NC1CCCc2ccccc21` (stereo not given) reads -29.6%.

As for `Cc1ccc(CSCC(=O)N(C)CC(=O)Nc2cccc(F)c2)cc1`, the “activity change, negative = inhibition” value was 9.25%.
